# Measurements from PubChem BioAssay AID651599 (National Center for Advancing Translational Sciences (NCATS), 2012).
# Inconclusive results are not listed. Entries that show only a call come without a potency. Activity calls are given as the source filed them. Calls follow the shape of the dose curve; as a rule, active = well fitted inhibition curve with a large enough effect; inconclusive = small, poorly fitted or top-dose-only effect; inactive = no such curve, though single readings can be large or run the other way.
# Molecular target: Tumor susceptibility gene 101 protein (Homo sapiens) (UniProt Q99816)
# Assay: qHTS Assay for Iinhibitors of HIV-1 Budding by Blocking the Interaction of PTAP/TSG101: Hit Validation in TR assay
# Conditions: Tsg101 binding domain + Texas Red-labeled PTAP peptide, fluorescence polarization, 20 min; series mostly up to 57.5 µM
# How it was run: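 Texas Red-PTAP peptide (50 nM) binding to Tsg101 binding domain (10 uM), both final, in pH 7.5 HEPES buffer, read as polarization after 20 min at room temperature; compounds pinned before peptide addition.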
# Potency is read from the fitted curve at half-maximal effect.
# Tumor susceptibility gene 101 protein (Homo sapiens), sequence (Q99816 whole entry, looked up): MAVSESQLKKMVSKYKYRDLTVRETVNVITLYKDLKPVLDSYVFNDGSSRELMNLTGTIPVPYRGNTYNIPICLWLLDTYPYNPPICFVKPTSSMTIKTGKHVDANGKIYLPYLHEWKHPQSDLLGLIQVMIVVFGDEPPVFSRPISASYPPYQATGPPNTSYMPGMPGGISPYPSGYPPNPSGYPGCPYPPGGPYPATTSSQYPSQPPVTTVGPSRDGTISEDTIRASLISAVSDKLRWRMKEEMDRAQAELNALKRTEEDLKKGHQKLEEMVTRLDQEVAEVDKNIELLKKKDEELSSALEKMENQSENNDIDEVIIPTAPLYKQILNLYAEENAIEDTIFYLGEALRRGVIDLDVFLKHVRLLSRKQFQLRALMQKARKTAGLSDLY
row,SMILES,Potency
1,CCN(CC)C(=O)Cn1c(=O)c2ccccc2n2c(=S)sc(-c3cccc(C)c3)c12,inactive
2,CCOC(=O)/C(C#N)=C\c1ccc(N2CCN(C/C=C/c3ccccc3)CC2)cc1,inactive
3,CC1(C)CC(=O)C2=C(C1)OC(N)=C(C#N)C2c1cc2c(cc1[N+](=O)[O-])OCO2 (centres undefined),inactive
4,COc1ncnc2c1N=C1CC(C)(C)CC(N)=C1S2,inactive
5,O=C(CN1C(=O)NC(Cc2c[nH]c3ccccc23)C1=O)Nc1ccccc1C(F)(F)F (centres undefined),inactive
6,CC(=O)Nc1ccc(N2C(=O)c3cccc4c(O)ccc(c34)C2=O)cc1,inactive
7,Nc1cccc(N2C(=O)c3cccc4c(N)ccc(c34)C2=O)c1,inactive
8,COc1ccc(/C=c2\s/c(=C/C(=O)c3ccc(C)cc3)[nH]c2=O)c(OC)c1,inactive
9,O=C(Nc1ccccc1F)C(=Cc1sc(N2CCOCC2)nc1-c1ccccc1)C(=O)Nc1ccccc1F,inactive
10,CCN(C(=O)c1sc2nc3n(c(=O)c2c1C)CCCC3)c1ccccc1F,inactive
11,CCN1CCc2c(sc(NC(=O)Nc3ccc(Cl)c(Cl)c3)c2C(N)=O)C1,inactive
12,COc1ccc(NC(=O)c2nc(-c3ccc(C)cc3)n3c2CCCCC3)cc1,inactive
13,OCCN(CCO)c1nc(N2CCCCC2)c2nc(N(CCO)CCO)nc(N3CCCCC3)c2n1,inactive
14,Clc1ccc(-c2nnc3sc(-c4ccc(Br)o4)nn23)cc1,inactive
15,CCCCNc1ccc2c3c(cccc13)C(=O)N(CCCC)C2=O,inactive
16,CC(=O)Nc1ccc2nc3c(=O)[nH]c(=O)[nH]c3nc2c1,inactive
17,OC(CN1CCN(c2ccccn2)CC1)Cn1c2ccccc2c2ccccc21 (centres undefined),inactive
18,COc1ccccc1N1C(C)=CC(=C(C#N)c2nc3ccccc3s2)C=C1C,inactive
19,Nc1cnccc1C(=O)O,inactive
20,Cc1cc(=O)oc2ccc(OC(=O)CN3C(=O)c4cccc([N+](=O)[O-])c4C3=O)cc12,inactive

row,SMILES,Potency
1,O=c1cc2oc3cc(O)c(O)cc3c(-c3ccccc3O)c-2cc1O,16.3 µM (active)
2,CN1/C(=C\C=C2/C(=O)Oc3ccccc3C2=O)C(C)(C)c2ccccc21,inactive
3,Cc1ccccc1-n1c(SCc2c(C)noc2C)nnc1-c1cccnc1,inactive
4,CCn1nc(-c2ccccc2)c2nc3ccccc3nc21,inactive
5,COc1cccc(C2C3CN(C)CC=C3C(C#N)=C(N)C2(C#N)C#N)c1OC (centres undefined),inactive
6,COC(CNC(=O)c1ccc2c3c(onc13)-c1ccccc1C2=O)OC,inactive
7,COc1ccc(C(=O)c2sc3nc(C)cc(-c4cccs4)c3c2N)cc1OC,inactive
8,O=Cc1ccc2noc(-c3ccc(F)cc3)c2c1,inactive
9,CC(C)(C)C(=O)c1sc2nc(-c3cccs3)cc(C(F)(F)F)c2c1N,inactive
10,CC(C)(C)N=Cc1c(O)ccc2oc3c(c12)CCCC3,inactive
11,CC(=O)n1c(C=Nc2ccc(Cl)cc2)c(O)c2ccccc21,inactive
12,Cc1c(C(=O)Nc2cccc(C(F)(F)F)c2)sc2nc3n(c(=O)c12)CCCC3,inactive
13,Cc1ccc[n+](-c2nc([O-])sc2C=O)c1,inactive
14,O=C(CCN1C(=O)/C(=C/c2ccco2)SC1=S)Nc1ccc(O)cc1C(=O)O,inactive
15,CCc1cccc(CC)c1NC(=O)CSc1nnc(C2CC2)n1C,inactive
16,Cc1ccc2nc(-c3ccco3)c(Nc3ccccc3)n2c1,inactive
17,CCc1ccc[n+](-c2[nH]c(=O)sc2/C=N/NC([S-])=Nc2ccccc2)c1,inactive
18,CN1CC=C2C(C#N)=C(N)C(C#N)(C#N)[C@H](c3ccoc3)[C@H]2C1,inactive
19,CCOC(=O)c1cnc2ccc(OC)cc2c1Nc1ccc(N2CCN(C)CC2)cc1,inactive
